# Bioassay records: PubChem, Broad Institute
# Env fusion inh – inhibitors of HIV-1 Env-driven cell-cell fusion, primary screen, HeLa-JRFL effector, CEM21 target cells, luciferase; inhibition, % at 12.3 µM; 360,000 compounds, 1.1% hits;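 active means mean replicate inhibition score of at least 50 and every replicate individually at or above 50; inconclusive means only one of the two criteria met; inactive means mean below 50 and not all replicates reaching 50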;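 further: 0% = plate neutral controls and 100% = maraviroc near 300 nM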
# PGC1a acetyl inh – inhibitors of PGC1a acetylation signal, primary screen, cell-based, U2OS, AlphaScreen, inhibitor mode; inhibition, % at 15.6 µM; AlphaScreen anti-acetyl-lysine; with virally co-expressed GCN5 acetyltransferase; 350,000 compounds, 0.17% hits;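 active means every replicate shows inhibition of at least 40%; inconclusive means mean inhibition at least 40% but some replicate below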;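 further: 0% = neutral control wells and 100% = positive control wells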
# INS-1E GSIS act – GLuc luminescence reporter in INS-1E cells, primary screen for activators of glucose-dependent secretion of insulin. INS-1E GLuc reporter insulin secretion, 2-3 h. activation, % at 16.6 µM. 370,000 compounds, 0.61% hits;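 active means lowest replicate activation of at least 40%, so every replicate reaches that level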;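 further: 0% = median of neutral control wells and 100% = median of IBMX positive control wells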
# AF4-AF9 inh – inhibitors of AF4 peptide binding to AF9, primary screen, biochemical, AlphaScreen, biotin-AF4 peptide, FLAG-AF9, single point; 350,000 compounds, 0.47% hits; inhibition, % at 10 µM; Protein AF-9 (Homo sapiens), P42568;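 active means every replicate reaching a set inhibition limit, whatever the replicate mean, cut at about 25% in these data; inconclusive means mean inhibition reaches that limit but some replicates miss it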;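 further: 0% = plate neutral control median and 100% = total signal loss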
# Target sequence (P42568 whole entry, looked up): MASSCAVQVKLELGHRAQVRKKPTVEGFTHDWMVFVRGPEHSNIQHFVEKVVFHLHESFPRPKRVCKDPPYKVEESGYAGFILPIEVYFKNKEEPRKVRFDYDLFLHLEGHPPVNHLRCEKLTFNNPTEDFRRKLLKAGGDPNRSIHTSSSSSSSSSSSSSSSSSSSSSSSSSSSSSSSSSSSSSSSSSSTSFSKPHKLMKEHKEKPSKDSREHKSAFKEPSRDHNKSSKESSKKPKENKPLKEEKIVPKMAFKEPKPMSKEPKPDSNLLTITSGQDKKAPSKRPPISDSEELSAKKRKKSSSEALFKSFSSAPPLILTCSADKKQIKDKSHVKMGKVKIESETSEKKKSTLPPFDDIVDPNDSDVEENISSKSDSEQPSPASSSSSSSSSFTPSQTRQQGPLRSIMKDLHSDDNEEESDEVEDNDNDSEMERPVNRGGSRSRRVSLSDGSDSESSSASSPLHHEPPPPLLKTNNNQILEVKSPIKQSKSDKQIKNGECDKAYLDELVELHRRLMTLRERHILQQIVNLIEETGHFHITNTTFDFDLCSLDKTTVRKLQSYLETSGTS
# NSD2 inh – NSD2 histone methyltransferase inhibitors, primary screen, biochemical, AlphaScreen, single concentration, set 2. Histone-lysine N-methyltransferase NSD2 (Homo sapiens), O96028. NSD2 peptide methylation, 120 min. inhibition, % at 12.5 µM. 310,000 compounds, 0.54% hits. AID 743445, 2014; in the data active means inhibition above about 50%
# Numbers without * were called inactive; ? = inconclusive; nt = no result given; [ ] = another dose, or the depositor's remark. Only some compounds are listed: those with a hit (about 2.1% of all), similar ones and a draw of the others.
SMILES,Env fusion inh,PGC1a acetyl inh,INS-1E GSIS act,AF4-AF9 inh,NSD2 inh
O=C(Nc1ccccc1)NN(C(=O)CCl)c1ccccc1,39,13,-10,-3,6
NS(=O)(=O)c1ccc(N=Nc2c(O)ccc3ccccc23)cc1,34,-24,-3,3,4
COc1ccc(C(=O)OCC(=O)NC2CCCC2)cc1OC,0,-2,10,-2,-9
COC(=O)CCn1nnc(-c2ccc(C(C)C)cc2)n1,66*,2,nt,nt,-2
N#C[C@H]1[C@H](c2ccc(C#Cc3ccc(F)cc3)cc2)[C@H](CO)N1C(=O)C1CC1,-2[16.7 µM],-13,9,-1,nt
Cc1cccc(C)c1NC(=O)C1c2ccccc2OCC(=O)N1CCCN1CCOCC1 (stereo not given),-46,nt,47*,2,nt
CC1CCCN(S(=O)(=O)c2ccc(NC(=O)Cc3ccc(S(=O)(=O)N4CCOCC4)s3)cc2)C1 (stereo not given),nt,nt,-18,1,-2
CCN(CC)CCNc1ccc(C)c2sc3ccc(O)cc3c(=O)c12,-39,-89,nt,50*,nt
COc1cc(S(=O)(=O)NCc2ccncc2)ccc1Br,65*,9,-26,-1,11
Cc1nn(C)c(C)c1/C=N/NC(=O)CCn1cc([N+](=O)[O-])cn1,2,nt,1,-1,-1
O=C(c1cccc(F)c1)N1CC[C@@H]2[C@@H](CO)Nc3ccc(-c4cccc(F)c4)cc3[C@@H]21,nt,-3,-24,nt,nt
CCN(CC(=O)Nc1cc(Cl)ccc1C)C(=O)C1CCN(c2ncnc3sc(C)c(C)c23)CC1,61*,1,nt,3,-1
COc1ccc(NC(=O)N(C)C[C@H]2Oc3c(NC(=O)Nc4ccc5c(c4)OCO5)cccc3C(=O)N([C@H](C)CO)C[C@H]2C)cc1,-6[16.7 µM],4,-3,6,nt
O=[N+]([O-])c1cccnc1S(=O)(=O)c1ccccc1,38,nt,130*,1,1
O=C(CC1SCCNC1=O)Nc1cc(Cl)cc(Cl)c1 (stereo not given),nt,1,nt,nt,1
CCC(CC)NC(=O)c1ccccc1Oc1ccccc1,nt,-6,53*,nt,-2
CO[C@H]1CN(C)C(=O)c2ccc(NC(=O)C3CC3)cc2OC[C@@H](C)N(C(C)=O)C[C@@H]1C,62*[16.7 µM],4,11,2,nt
COc1ccc(CC(=O)Oc2ccc(C)cc2Br)cc1OC,61*,1,42,0,11
CCOC(=O)C1=C(C)Nc2nc(SCc3cccnc3)nn2C1c1ccc(OC)cc1 (stereo not given),62*,-15,6,-3,nt
COc1cc(CO)cc(Br)c1OCC(=O)Nc1cccc2ccccc12,13,2,48*,1,0
CCOc1ncccc1C(=O)NCc1ccc(C)cc1,-25,6,45*,-6,-1
Cc1cc(C)nc(Nc2n[nH]c(COc3ccc4ccccc4c3)n2)n1,-1,5,62*,nt,-1
CC(=O)C1CCC2C3CC=C4CC(SC(=N)N)CCC4(C)C3CCC12C (stereo not given),-11,nt,284*,11,8
Cc1ccc(S(=O)(=O)N(C(=O)c2ccncc2)c2ccc(OC(=O)c3ccncc3)cc2)c(C)c1,1,nt,1,-34,1
O=[N+]([O-])c1ccc(O)c(/C=N/Nc2ccc(Cl)nn2)c1,82*,nt,34,nt,-2
SMILES,Env fusion inh,PGC1a acetyl inh,INS-1E GSIS act,AF4-AF9 inh,NSD2 inh
O=P(OC1CCCCC1)(OC1CCCCC1)C(O)c1cccnc1 (stereo not given),-2,14,0,-8,-1
CCn1cc(/C=C(\NC(=O)c2cc(OC)c(OC)c(OC)c2)C(=O)NCCCN2CCOCC2)c2ccccc21,-7,1,11,25*,2
N#C[C@@H]1[C@H](c2ccc(C#Cc3cccc(F)c3)cc2)[C@@H](CO)N1C(=O)C1CCC1,11[16.7 µM],-15,-5,-6,nt
CC(C)Cn1c(N)c(C(=O)CSc2ccc3c(c2)OCCO3)c(=O)n(C)c1=O,98*,-8,nt,nt,nt
CC(C)CNC(=O)COC(=O)c1cccc(S(=O)(=O)NCC(F)(F)F)c1,-12,0,7,25*,-7
N/C(=N\OC(=O)COc1ccc(Cl)cc1Cl)c1cccnc1,nt,-1,60*,nt,-4
O=C(C[C@H]1CC[C@H]2[C@@H](COC[C@@H](O)CN2S(=O)(=O)c2ccccc2)O1)NCC1CCCCC1,nt,0,-12,6,nt
Cc1ccc(-c2nn3c(C)nnc3s2)cc1NC(=O)c1ccc(-c2ccc(Cl)cc2Cl)o1,115*,4,97,nt,7
CC(=O)N1[C@@H](CO)[C@@H](c2ccccc2)C12CN(C(=O)CN1CCOCC1)C2,nt,3,6,-1,nt
CCOC1=C2[C@@H](CN(S(=O)(=O)c3ccccc3C)[C@H]2c2ccc(Cl)cc2)[C@H]2C(=O)NC(=O)[C@H]2C1,79*,-9,-7,1,nt
COCCCNC(=O)COc1ccc(S(=O)(=O)Nc2ccccc2)cc1,nt,2,4,nt,-1
COCCCNc1ccnc2c(Cl)cccc12,nt,-6,nt,nt,1
Cc1ccc(S(=O)(=O)N2CCOCC2)cc1C(=O)OCC(=O)NCc1ccc2c(c1)OCO2,-5,-8,-1,-3,-4
CCOC(=O)C1=C(C)N=C2SC(C(=O)OC)=CC(=O)N2C1c1ccc(F)cc1 (stereo not given),nt,8,nt,nt,0
Cc1ccc(NC(=O)c2cc(CC(C)C)nc3ccccc23)cc1,68*,-4,-9,-1,-2
Cc1ccoc1C(=O)NCCCNC(=O)c1occc1C,-420,-8,nt,nt,-57
COc1ccccc1/C=C1\SC(=S)N(CCC(=O)Nc2ccc(C(=O)O)c(O)c2)C1=O,9,nt,-18,26*,30
COc1cccc(C(C(=O)NCc2ccccc2)N2CCN(C(=O)C3CCCO3)CC2)c1OC (stereo not given),-12,nt,43*,nt,nt
CC(C)(C)OC(=O)N[C@@H](Cc1c[nH]c2ccccc12)c1nnc(SCC(N)=O)o1,-69,1,nt,nt,-1
CS(=O)(=O)N(CCc1ccccc1)CC(=O)NCc1ccccn1,nt,5,nt,nt,-2
COc1ccc(-n2c(=S)[nH]c3cc(C(=O)Nc4cccc(C)c4)ccc3c2=O)cc1,nt,nt,-2,-6,0
O=C(C[C@@H]1CC[C@@H]2[C@H](COC[C@H](O)CN2S(=O)(=O)c2ccc(F)cc2)O1)NCC1CC1,nt,-2,3,1,nt
CCN(CCNC(=O)C1CCN(Cc2nc(-c3cccc(Cl)c3)oc2C)CC1)c1ccccc1,55*,-10,nt,nt,5
CC(C)C[C@H]1CN=C(N(C)C)N1CCc1cccc(F)c1,-23,3,4,-19,nt
COc1ccc(-n2nc(C#N)c(Cl)cc2=O)cc1,-210,90*,6,-3,nt
